The source of these data is PubChem BioAssay (NCATS).

Records with an inconclusive call do not appear. Activity calls are given as the source filed them. Unless noted, calls follow the shape of the full dose curve.

Experiment [1] has as its target Peroxisome proliferator-activated receptor delta (Homo sapiens) (UniProt Q03181). The experiment can be described thus: qHTS assay for small molecule agonists of peroxisome proliferator-activated receptor delta signaling (AID 588534).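 Also: 0% = DMSO basal wells and 100% = positive control agonist at 10 µM.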 The method in brief: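 Reporter cells were plated and held 5 hrs at 37 C before compounds were added. After 18 hrs at 37 C, CCF4 dye was loaded for 2 hrs at RT and fluorescence measured.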
For orientation: In qHTS, concentration-response curves come from the screen itself.

A short description of experiment [2]: qHTS assay for small molecule antagonists of peroxisome proliferator-activated receptor delta signaling (AID 588535).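 Also: cells co-treated with a PPAR-delta agonist as stimulator during compound exposure.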 The conditions noted are these: HEK293T PPARd-UAS-bla, beta-lactamase FRET ratio, 18 h; 460 nm channel. Put shortly: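 Cells were seeded at 4000 per well in assay medium containing 2% charcoal/dextran FBS and held 5 hrs at 37 C. Compounds were then added for 18 hrs. CCF4 substrate was applied for 2 hrs at room temperature before fluorescence reading.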

The target in experiment [3] is Peroxisome proliferator-activated receptor gamma (Homo sapiens) (UniProt P37231). Put plainly: qHTS assay for small molecule agonists of peroxisome proliferator-activated receptor gamma signaling (AID 588536; active = well fitted curve in the direction sought with a large enough effect in the signal ratio, with a control signal flat, not every such curve was filed as active; the % refers to the signal ratio;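 also: 0% = DMSO basal wells and 100% = rosiglitazone at 2 µM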). Put shortly: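 GeneBLAzer PPAR-gamma-UAS-bla HEK293 cells in 1% charcoal/dextran-treated FBS medium were treated 16 h at 37 C with compounds. Beta-lactamase activity was read by CCF4 ratio (460/530 nm). Response was normalized to 2 uM rosiglitazone (100%) and DMSO, then Hill-fitted for EC50 and efficacy.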

The target is the same in experiment [4]. The experiment can be described thus: qHTS assay for small molecule antagonists of peroxisome proliferator-activated receptor gamma signaling (AID 588537; active = well fitted inhibition curve with a large enough effect in the signal ratio, with a control signal flat, not every such curve was filed as active; the % refers to the signal ratio;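 also: reporter cells co-stimulated with 50 nM rosiglitazone agonist during compound treatment; % of control where 0% means no effect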). The method in brief: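 Step one: plate 3000 HEK293 UAS-bla cells per well in medium with 1% stripped serum and hold 6-6.5 h at 37 C. Step two: add compound and 50 nM agonist for 16 h. Step three: CCF4 loading, fluorescence read.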

Experiment [5] concerns the target Vitamin D3 receptor (Homo sapiens) (UniProt P11473). Put plainly: qHTS assay for small molecule antagonists of vitamin D receptor signaling (AID 588541).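 Also: receptor activated by calcitriol during compound treatment; series mostly up to about 77 µM; % is scaled to controls: 0 for no effect and ±100 for the full control effect.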 The method in brief: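 VDR-UAS-bla HEK293T cells in 2% charcoal-stripped FBS were stimulated with 1-alpha,25-dihydroxyvitamin D3 (3 nM final) plus compound for 16 h at 37 C. The beta-lactamase CCF4 readout was normalized to 50 nM agonist and DMSO, and Hill fits gave IC50.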

The target is the same in experiment [6]. The experiment can be described thus: qHTS assay for small molecule agonists of vitamin D receptor signaling (AID 588543).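 Also: 0% = DMSO basal and 100% = reference agonist control.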 Put shortly: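 β-lactamase reporter, VDR-UAS-bla HEK293T, agonist mode. Cells plated 5 h at 37 °C, compound titration 16 h at 37 °C, CCF4 dye 2 h RT, ratio 460/530 nm. Hill fit → EC50, efficacy vs 50 nM 1α,25-(OH)2D3.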
Experiment [7] deals with Retinoic acid receptor RXR-alpha (Homo sapiens) (UniProt P19793). The experiment can be described thus: qHTS assay for small molecule agonists of retinoid X receptor alpha signaling (AID 588544).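 Also: 0% = DMSO basal wells and 100% = reference agonist.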
Experiment [8] concerns the target Thyroid hormone receptor beta (Homo sapiens) (UniProt P10828). The experiment can be described thus: qHTS assay for small molecule agonists of thyroid hormone receptor beta signaling (AID 588545).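 Also: 0% = DMSO only and 100% = 10 nM T3.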 Put shortly: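 Compounds were tested as agonists in TR-UAS-bla-GripTite HEK 293 cells. After 18 hrs at 37 C, CCF4 substrate was added and fluorescence read after 2 hrs at room temperature.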

Experiment [9] is described as follows: qHTS assay for small molecule antagonists of retinoid X receptor alpha signaling (AID 588546; active = well fitted inhibition curve with a large enough effect in the signal ratio, with a control signal flat, not every such curve was filed as active; the % refers to the signal ratio;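 also: cells stimulated with 9-cis-retinoic acid as agonist; % is scaled to controls: 0 for no effect and ±100 for the full control effect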). The conditions noted are these: HEK293T RXRa-UAS-bla, beta-lactamase ratio, antagonist mode; measured here: W530 green channel, cytotoxicity proxy. The method in brief: (§1)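 Beta-lactamase reporter inhibition, read as CCF4 fluorescence ratio (ex 405, em 460/530 nm) after 2 h at RT. HEK293T UAS-bla cells, 2500/well, were stimulated with 9-cis-RA at 500 or 100 nM final alongside test compound for 18 h at 37 C.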

Experiment [10] addresses Retinoic acid receptor RXR-alpha (Homo sapiens) (UniProt P19793). The description is as above. The conditions noted are these: HEK293T RXRa-UAS-bla, beta-lactamase ratio, antagonist mode. The method in brief: as §1
In experiment [11] the target is Thyroid hormone receptor beta (Homo sapiens) (UniProt P10828). Put plainly: qHTS assay for small molecule antagonists of thyroid hormone receptor beta signaling (AID 588547; active = well fitted inhibition curve with a large enough effect in the signal ratio, with a control signal flat, not every such curve was filed as active; the % refers to the signal ratio;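 also: cells stimulated with 0.4 nM T3 agonist during compound exposure; series mostly up to about 77 µM; % is scaled to controls: 0 for no effect and ±100 for the full control effect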). Particulars: TR-UAS-bla HEK293, beta-lactamase ratio, antagonist mode, 18 h. Put shortly:
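TR-UAS-bla GripTite HEK293 cells in 2% charcoal/dextran FBS medium; compounds 0.59 nM to 92 uM with T3 at 0.4nM final, 18 h at 37 C. Beta-lactamase read by CCF4 fluorescence (460/530 nm); Hill fits gave IC50 and efficacy.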

Experiment [12] in a line: qHTS assay for small molecule activators of the p53 signaling pathway (AID 651743; active = well fitted activation curve with a large enough effect in the signal ratio, not every such curve was filed as active; the % refers to the signal ratio; also: series mostly up to about 92 µM; % of control where 0% means no effect). Particulars: HCT-116 p53RE-bla, beta-lactamase FRET ratio, 16 h; activation: stronger effect = higher value. The method in brief:
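HCT-116 p53RE-bla, 4,000 cells/well; 5 h settle; cpd/DMSO 16 h, 37 C; LiveBLAzer B/G 2 h RT; fluorescence intensity.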

Experiment [13] is described as follows: qHTS assay for environmental chemicals that activate the Aryl hydrocarbon Receptor (AhR) signaling pathway (AID 651777; active = well fitted curve in the direction sought with a large enough effect; an effect the other way counts as inactive or inconclusive; also: % of control where 0% means no effect; nearly all actives have a fitted effect of over 15% in size). Particulars: 1A2-DRE human hepatoma cells, luciferase, 24 h; activation: stronger effect = higher value. Put shortly: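 Induction of CYP1A2 transcription through AhR is detected by luciferase in 1A2-DRE hepatoma cells. Compounds or DMSO act for 24 hr at 37 C before a 30 min One-Glo step at room temperature.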

Experiment [14] concerns the target Peroxisome proliferator-activated receptor alpha (Homo sapiens) (UniProt Q07869). Put plainly: qHTS assay for small molecule agonists of the peroxisome proliferator-activated receptor alpha (PPARalpha) signaling pathway (AID 651778; active = well fitted curve in the direction sought with a large enough effect; an effect the other way counts as inactive or inconclusive; also: % of control where 0% means no effect). The conditions noted are these: PathHunter PPARalpha complementation, chemiluminescence, 6 h; max response: stronger effect = higher value. Put shortly:
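Enzyme-fragment complementation assay in which ligand-bound PPARalpha translocates and forms an active enzyme that generates chemiluminescence. Cells were plated overnight, exposed to compound for 6 hr at 37 C, and then given detection reagent for 60 min at room temperature.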

Experiment [15] in a line: qHTS assay for small molecule agonists of the antioxidant response element (ARE) signaling pathway measured by Nrf2-dependant transcriptional activity (AID 720636; active = well fitted curve in the direction sought with a large enough effect in the repeat runs; an effect the other way counts as inactive or inconclusive;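 also: HepG2 cells with an ARE-driven luciferase reporter; % of control where 0% means no effect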). Put shortly: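 We exposed ARE-luc HepG2 cells, seeded in assay medium with 1% dialyzed FBS and allowed 6 hr to adhere, to test compounds overnight (16 hr, 37 C) before measuring luciferase with ONE-Glo.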
A short description of experiment [16]: qHTS assay for small molecule agonists of the antioxidant response element (ARE) signaling pathway measured by Nrf2-dependant transcriptional activity - cell viability counter screen (AID 720653; active = well fitted curve in the direction sought with a large enough effect in the repeat runs; an effect the other way counts as inactive or inconclusive; also: % is scaled to controls: 0 for no effect and ±100 for the full control effect). The conditions noted are these: ARE-bla HepG2 viability, CellTiter-Glo ATP luminescence, 16 h; max response: stronger effect = lower value. Put shortly:
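ARE-bla HepG2 cells treated with compounds for 16 h at 37C; this counter screen measures viability as intracellular ATP by CellTiter-Glo luminescence after 30 min at room temperature.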

A short description of experiment [17]: qHTS assay for cell viability of HEK293 cells (AID 743288; active = well fitted curve in the direction sought with a large enough effect; an effect the other way counts as inactive or inconclusive; also: % is scaled to controls: 0 for no effect and ±100 for the full control effect; nearly all actives have a fitted effect of over 50% in size). Particulars: ATP luminescence (CellTiter-Glo), 18 h; max response: stronger effect = lower value. Put shortly:
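Environmental chemicals tested in qHTS format against parental HEK293 cells; 18 h treatment, 37 C; read-out ATP luminescence (CellTiter-Glo), 30 min RT development.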

Experiment [18] in a line: qHTS assay for cell viability of the p53RE-bla HCT-116 cell line (AID 743292; active = well fitted curve in the direction sought with a large enough effect; an effect the other way counts as inactive or inconclusive; also: % is scaled to controls: 0 for no effect and ±100 for the full control effect; nearly all actives have a fitted effect of over 55% in size). Put shortly: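 In this qHTS counter-screen, metabolically competent p53RE-bla HCT-116 cells were counted via their ATP content. Compounds were applied for 16 h at 37 C and luciferase-coupled luminescence was measured.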
The target of experiment [19] is Nuclear receptor subfamily 1 group I member 2 (Rattus norvegicus) (UniProt Q9R1A7). Put plainly: qHTS assay for small molecule activators of the rat pregnane X receptor (rPXR) signaling pathway (AID 651751; call rule not given here; also: 0% is about no effect). Particulars: rPXR reporter cells, luciferase (One-Glo), 24 h.
Experiment [20] addresses Glucocorticoid receptor (Homo sapiens) (UniProt P04150). Put plainly: qHTS assay for small molecule agonists of glucocorticoid receptor signaling (AID 588532; active = well fitted curve in the direction sought with a large enough effect in the signal ratio, with a control signal flat; the % refers to the signal ratio;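 also: 100% = dexamethasone at 0.1 µM and 0% = DMSO only wells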). The conditions noted are these: HeLa MMTV-bla, beta-lactamase ratio, agonist, 18 h; activation: stronger effect = higher value, percent of dexamethasone control, DMSO zero. The method in brief: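 HeLa GRE-bla reporter cells; 18 h compound exposure at 37 C; 2 h CCF4 loading at room temperature; fluorescence at 460 and 530 nm; EC50 by Hill equation.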

Peroxisome proliferator-activated receptor alpha (Homo sapiens), sequence (Q07869 whole entry, looked up, the tested form may be a part): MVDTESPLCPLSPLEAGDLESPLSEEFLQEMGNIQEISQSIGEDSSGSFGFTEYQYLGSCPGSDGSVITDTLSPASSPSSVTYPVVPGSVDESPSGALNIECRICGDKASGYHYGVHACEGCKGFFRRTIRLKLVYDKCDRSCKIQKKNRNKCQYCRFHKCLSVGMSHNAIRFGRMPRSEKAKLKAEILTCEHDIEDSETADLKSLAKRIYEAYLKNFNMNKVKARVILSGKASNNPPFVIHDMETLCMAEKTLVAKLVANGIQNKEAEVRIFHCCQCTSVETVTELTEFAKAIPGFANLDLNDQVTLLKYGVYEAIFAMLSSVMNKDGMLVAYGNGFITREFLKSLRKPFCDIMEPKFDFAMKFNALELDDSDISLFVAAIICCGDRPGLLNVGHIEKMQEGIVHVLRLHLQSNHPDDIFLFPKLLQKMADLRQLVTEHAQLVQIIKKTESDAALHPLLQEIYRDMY
Thyroid hormone receptor beta (Homo sapiens), sequence (P10828 whole entry, looked up): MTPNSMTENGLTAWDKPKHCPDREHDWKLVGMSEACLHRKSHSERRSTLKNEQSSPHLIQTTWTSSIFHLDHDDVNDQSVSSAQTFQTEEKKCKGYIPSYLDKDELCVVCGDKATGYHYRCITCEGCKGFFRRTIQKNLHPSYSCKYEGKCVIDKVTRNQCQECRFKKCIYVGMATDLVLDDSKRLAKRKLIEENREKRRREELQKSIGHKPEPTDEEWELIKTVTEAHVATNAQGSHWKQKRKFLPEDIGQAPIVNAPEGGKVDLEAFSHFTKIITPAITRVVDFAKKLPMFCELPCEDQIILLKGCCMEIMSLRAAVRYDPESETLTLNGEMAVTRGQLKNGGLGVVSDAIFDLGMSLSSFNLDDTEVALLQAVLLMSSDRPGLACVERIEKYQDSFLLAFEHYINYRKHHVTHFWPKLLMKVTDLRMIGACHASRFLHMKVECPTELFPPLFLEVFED
Peroxisome proliferator-activated receptor gamma (Homo sapiens), sequence (P37231 whole entry, looked up): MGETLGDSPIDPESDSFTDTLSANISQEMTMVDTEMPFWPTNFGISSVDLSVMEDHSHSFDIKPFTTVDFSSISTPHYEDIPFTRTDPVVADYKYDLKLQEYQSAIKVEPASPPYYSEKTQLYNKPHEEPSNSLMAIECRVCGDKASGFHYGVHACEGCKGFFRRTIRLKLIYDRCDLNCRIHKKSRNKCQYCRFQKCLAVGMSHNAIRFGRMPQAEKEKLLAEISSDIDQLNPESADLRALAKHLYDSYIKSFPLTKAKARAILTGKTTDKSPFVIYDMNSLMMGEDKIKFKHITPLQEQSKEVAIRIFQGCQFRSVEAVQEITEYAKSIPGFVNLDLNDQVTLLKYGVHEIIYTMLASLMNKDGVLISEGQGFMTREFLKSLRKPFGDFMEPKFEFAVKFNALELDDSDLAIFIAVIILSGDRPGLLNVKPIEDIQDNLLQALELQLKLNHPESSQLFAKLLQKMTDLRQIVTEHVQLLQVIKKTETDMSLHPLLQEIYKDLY
Nuclear receptor subfamily 1 group I member 2 (Rattus norvegicus), sequence (Q9R1A7 whole entry, looked up): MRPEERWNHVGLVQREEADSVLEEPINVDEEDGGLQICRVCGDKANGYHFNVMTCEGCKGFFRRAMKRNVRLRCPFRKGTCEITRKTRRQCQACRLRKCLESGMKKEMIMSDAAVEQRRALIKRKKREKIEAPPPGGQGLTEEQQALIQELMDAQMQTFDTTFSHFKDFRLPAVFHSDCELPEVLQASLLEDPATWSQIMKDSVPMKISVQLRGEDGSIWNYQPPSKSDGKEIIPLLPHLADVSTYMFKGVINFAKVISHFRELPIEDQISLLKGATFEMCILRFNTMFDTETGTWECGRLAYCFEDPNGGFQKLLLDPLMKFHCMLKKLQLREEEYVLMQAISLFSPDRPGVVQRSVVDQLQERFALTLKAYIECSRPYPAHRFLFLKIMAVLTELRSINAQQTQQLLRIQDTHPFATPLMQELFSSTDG
Retinoic acid receptor RXR-alpha (Homo sapiens), sequence (P19793 whole entry, looked up): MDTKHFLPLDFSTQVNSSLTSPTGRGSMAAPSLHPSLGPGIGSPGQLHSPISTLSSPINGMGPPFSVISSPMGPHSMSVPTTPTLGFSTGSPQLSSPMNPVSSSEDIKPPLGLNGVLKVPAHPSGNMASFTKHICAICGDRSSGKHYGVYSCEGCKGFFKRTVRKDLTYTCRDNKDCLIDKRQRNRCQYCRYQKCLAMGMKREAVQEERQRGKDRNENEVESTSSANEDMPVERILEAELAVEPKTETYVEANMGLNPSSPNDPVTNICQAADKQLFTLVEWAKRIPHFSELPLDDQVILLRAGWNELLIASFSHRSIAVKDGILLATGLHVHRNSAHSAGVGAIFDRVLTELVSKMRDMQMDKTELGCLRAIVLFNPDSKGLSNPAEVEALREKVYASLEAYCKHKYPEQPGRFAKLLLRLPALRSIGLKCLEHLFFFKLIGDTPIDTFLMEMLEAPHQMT
Peroxisome proliferator-activated receptor delta (Homo sapiens), sequence (Q03181 whole entry, looked up): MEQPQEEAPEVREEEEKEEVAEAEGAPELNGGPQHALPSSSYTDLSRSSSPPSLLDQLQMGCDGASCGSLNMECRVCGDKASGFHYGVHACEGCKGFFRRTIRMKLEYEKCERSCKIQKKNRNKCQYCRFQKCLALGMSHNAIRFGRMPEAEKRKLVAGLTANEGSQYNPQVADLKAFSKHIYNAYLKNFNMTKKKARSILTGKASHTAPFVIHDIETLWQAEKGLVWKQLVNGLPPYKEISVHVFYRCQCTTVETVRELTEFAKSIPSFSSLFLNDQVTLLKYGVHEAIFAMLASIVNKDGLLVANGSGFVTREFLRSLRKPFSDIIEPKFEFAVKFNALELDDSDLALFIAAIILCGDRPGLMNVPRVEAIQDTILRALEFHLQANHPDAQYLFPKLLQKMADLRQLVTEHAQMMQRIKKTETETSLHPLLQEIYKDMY
Vitamin D3 receptor (Homo sapiens), sequence (P11473 whole entry, looked up): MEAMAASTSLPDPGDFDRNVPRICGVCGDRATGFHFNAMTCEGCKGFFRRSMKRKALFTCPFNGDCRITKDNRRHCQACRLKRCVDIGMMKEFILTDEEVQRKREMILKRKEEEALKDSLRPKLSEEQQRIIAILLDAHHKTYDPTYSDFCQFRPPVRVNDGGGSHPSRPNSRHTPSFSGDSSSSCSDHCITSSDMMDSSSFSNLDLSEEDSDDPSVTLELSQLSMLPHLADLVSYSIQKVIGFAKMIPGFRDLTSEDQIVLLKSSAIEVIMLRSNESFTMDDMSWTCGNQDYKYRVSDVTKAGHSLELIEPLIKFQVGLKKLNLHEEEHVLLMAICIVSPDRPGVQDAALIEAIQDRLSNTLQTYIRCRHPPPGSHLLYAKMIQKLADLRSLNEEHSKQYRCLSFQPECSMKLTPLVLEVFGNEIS
Glucocorticoid receptor (Homo sapiens), sequence (P04150 whole entry, looked up): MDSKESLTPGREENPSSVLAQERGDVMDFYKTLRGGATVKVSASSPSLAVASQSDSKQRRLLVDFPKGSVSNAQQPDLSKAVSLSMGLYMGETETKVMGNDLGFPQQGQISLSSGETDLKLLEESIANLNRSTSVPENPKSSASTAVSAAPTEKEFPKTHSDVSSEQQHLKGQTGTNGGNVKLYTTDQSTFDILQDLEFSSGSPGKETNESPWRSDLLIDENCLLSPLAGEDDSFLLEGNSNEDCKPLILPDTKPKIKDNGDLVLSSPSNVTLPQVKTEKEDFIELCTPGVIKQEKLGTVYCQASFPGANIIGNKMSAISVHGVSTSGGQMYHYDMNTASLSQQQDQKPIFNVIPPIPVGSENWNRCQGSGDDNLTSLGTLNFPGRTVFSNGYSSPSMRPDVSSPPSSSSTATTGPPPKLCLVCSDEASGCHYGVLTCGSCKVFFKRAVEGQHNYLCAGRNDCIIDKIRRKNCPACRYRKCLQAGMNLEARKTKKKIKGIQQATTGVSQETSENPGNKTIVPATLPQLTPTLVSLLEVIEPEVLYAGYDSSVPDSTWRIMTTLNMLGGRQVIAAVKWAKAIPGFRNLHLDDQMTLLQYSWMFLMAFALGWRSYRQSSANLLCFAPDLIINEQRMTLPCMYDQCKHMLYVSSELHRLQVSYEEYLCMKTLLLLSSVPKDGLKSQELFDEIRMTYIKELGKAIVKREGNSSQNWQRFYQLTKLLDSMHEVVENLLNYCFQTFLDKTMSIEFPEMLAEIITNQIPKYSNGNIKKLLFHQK

Turning to `Cc1nn(-c2cc(NS(C)(=O)=O)c(Cl)cc2Cl)c(=O)n1C(F)F`, the outcome in experiment [1] and in experiment [6] was inactive. Besides, the max response is -1.23% in [2]; -3.07% in experiment [9]; -28.1% (inactive) in experiment [10]; -0.197% (inactive) in experiment [14]; 1.41% (inactive) in experiment [16]; -6.27% (inactive) in [17]. The max response in [19] is -0.675% (inactive). Besides, the Potency entry in [3], in experiment [4], in [5], in experiment [7], in experiment [8] and in experiment [15] was “inactive” in each case. In experiment [18], the Potency result is “inactive”. In addition, the activity change % (negative = inhibition) in [11] is -13.9% (inactive). In addition, the values for the activation in experiment [12] and in experiment [13] were -4.43% (inactive) and -2.63% (inactive), respectively.
As for `CC1(C)CON(Cc2ccccc2Cl)C1=O`, in experiment [1], the compound was classed as inactive. Moreover, the max response in experiment [2] was 23.3%; in experiment [9] it was -9.42%; in experiment [10] it was -4.63% (inactive); in [16], -9.67% (inactive); in experiment [17], -8.49% (inactive); in experiment [19], 13.2% (inactive). Besides, the Potency entry in experiment [3], in [4], in [5], in experiment [7], in experiment [8] and in experiment [18] was “inactive” each time. Further, the activity change % (negative = inhibition) in experiment [11] is 0.368% (inactive). The activation in [12] is -1.76% (inactive); in experiment [13], 5.31% (inactive).
For the compound `COc1ccc(/C(=C/C(=O)N2CCOCC2)c2ccc(Cl)cc2)cc1OC`, the Potency result in experiment [3], in experiment [4], in experiment [5], in experiment [7], in experiment [8] and in experiment [15] was “inactive” in each case. In [18], the Potency result was “inactive”. Moreover, the call in [6] was inactive. Also, the max response was 24.3% in experiment [9]; -50.8% (inactive) in experiment [10]; 0.316% (inactive) in experiment [14]; -2.69% (inactive) in experiment [16]; -14.1% (inactive) in experiment [17]; 8.84% (inactive) in [19]. Further, the activation in [12] was -3.46% (inactive); in experiment [13], -0.517% (inactive).
Turning to `CCOP(=S)(OCC)SCSP(=S)(OCC)OCC`, the activation in experiment [20] is -1.05% (inactive); in experiment [13], 3.33% (inactive). Further, the result in experiment [1] and in [6] was inactive. Besides, the max response in experiment [2] was 36.7%; in experiment [9], -10.3%; in experiment [10] it was -4.31% (inactive); in [14] it was -1.9% (inactive); in experiment [16] it was -0.915% (inactive); in experiment [17], -18.3% (inactive). Also, the Potency entry in [3], in experiment [4], in [5], in experiment [8], in experiment [15] and in [18] was “inactive” in each case.
Regarding `Cc1cc(Cl)ccc1O[C@H](C)C(=O)O`, the Potency entry in [4], in [7], in experiment [8], in [15] and in experiment [18] was “inactive” each time. Further, the max response is -16.8% in experiment [9]; -2.52% (inactive) in experiment [10]; -1.51% (inactive) in [14]; 7.37% (inactive) in [16]; 0.74% (inactive) in experiment [17]; -1.45% (inactive) in [19]. In experiment [11], the activity change % (negative = inhibition) was 17.7% (inactive). The activation in experiment [13] is -2.24% (inactive).
As to `CCC(C)Nc1c([N+](=O)[O-])cc(C(C)(C)C)cc1[N+](=O)[O-]` (configuration not stated), the activation in experiment [20] is -11.2% (inactive). Further, the compound was called inactive in experiment [1] and in [6]. The max response in experiment [2] was -21.7%; in experiment [14], 8.22% (inactive); in experiment [16], 11% (inactive); in experiment [17] it was -2.45% (inactive). Further, the Potency entry in [3], in [4], in [5], in [7] and in experiment [8] was “inactive” in each case.
